# Experimental data published in PubChem BioAssay (Tox21).
# Results filed as inconclusive are left out. A call without a number means that no potency is given here. Some structures have more than one record in an assay (separate samples or runs), and their calls can disagree. The source made the active and inactive calls. Unless noted, calls follow the shape of the dose curve; as a rule, active = well fitted curve in the direction sought with a large enough effect in the repeat runs; inconclusive = weak or mixed curves; inactive = no such curve, though single readings can be large; an effect the other way counts as inactive or inconclusive.
# Key:
# [1] = qHTS assay to identify small molecule agonists of the retinoic acid receptor (RAR) signaling pathway (AID 1159553); conditions: C3RL4 RARE luciferase reporter, agonist, 6 h; at 73.3 µM (top of the series)
# Outline: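 Activation of retinol signaling was monitored via a RARE luciferase reporter in C3RL4 cells. After 6 hr compound treatment at 37 C, detection reagent was added for 30 min at room temperature before luminescence reading.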
# [2] = qHTS assay to identify small molecule antagonists of the estrogen related receptor (ERR) signaling pathway - cell viability counter screen (AID 1224818); conditions: ERR reporter cell line viability counter screen; series mostly up to 46.1 µM;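 also: viability measured after 17.5 h of compound exposure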
# Outline: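 In the same ERR cell assay, compound-treated wells (17.5 h, 37 C) were multiplexed with a fluorogenic viability reagent, CellTiter-Fluor, read after 30 min to flag cytotoxic substances.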
# [3] = qHTS assay to identify small molecule antagonists of the estrogen related receptor signaling pathway with the pleiotropic PPARgamma coactivator (PGC) cell viability counter screen (AID 1224822); conditions: ERR/PGC reporter cell line viability counter screen; series mostly up to 46.1 µM
# Outline: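 Compounds in DMSO, with positive and negative controls, were applied to PGC/ERR cells (2,000/well) and left 17.5 h at 37 C before CellTiter-Fluor detection.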
# [4] = target: Retinoic acid receptor RXR-alpha (Homo sapiens) (UniProt P19793); test: qHTS assay to identify small molecule agonists of the RXR signaling pathway (AID 1159527; calls by dose curve; also: nearly all actives have a fitted effect of over 35% in size; also: potency is read from the fitted curve at half-maximal effect); conditions: HEK293T RXRa-UAS-bla, beta-lactamase ratio, 16 h; series mostly up to 76.8 µM
# Outline: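 Agonist mode; 9-cis retinoic acid positive control. HEK 293T UAS-bla reporter cells, 2% charcoal-stripped FBS, 16 hr compound exposure at 37 C/5% CO2. LiveBLAzer B/G FRET substrate 2 hr RT; ex 405, em 460/530 nm.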
# [5] = qHTS assay to identify small molecule agonists of the RXR signaling pathway - cell viability counter screen (AID 1159529); conditions: RXR-alpha-bla HEK293T viability, CellTiter-Glo, 16 h; series mostly up to 76.8 µM; also: nearly all actives have a fitted effect of over 50% in size
# Outline: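 Luminescence from CellTiter-Glo (30 min, RT) measured viability in the same wells as the beta-lactamase reporter readout. Cells: GeneBLAzer RXR-alpha HEK 293T, 2% charcoal-stripped FBS. Compound exposure 16 hr, 37 C.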
# [6] = qHTS assay to identify small molecule antagonists of the retinoid acid receptor (RAR) signaling pathway - cell viability counter screen (AID 1159551); conditions: C3RL4 cells viability, ATP luminescence (CellTiter-Glo), 6 h; series mostly up to 92.4 µM; also: nearly all actives have a fitted effect of over 35% in size
# Outline: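 Seed C3RL4 cells; next day add compound, then retinol to 1 uM final; incubate 6 h at 37 C; add CellTiter-Glo; read luminescence after 30 min at RT.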
# [7] = qHTS assay to identify small molecule antagonists of the retinoic acid receptor (RAR) signaling pathway (AID 1159552; also: nearly all actives have a fitted effect of over 50% in size); conditions: C3RL4 RARE luciferase reporter, retinol-stimulated, 6 h; series mostly up to 92.4 µM
# Outline: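 Luminescence from a RARE luciferase reporter in C3RL4 cells served as read-out. Cells received compounds together with 1 uM final retinol and incubated 6 hr at 37 C before detection reagent was added for 30 min at room temperature.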
# [8] = qHTS assay to identify small molecule antagonists of the estrogen related receptor (ERR) signaling pathway from Tox21 library - cell viability counter screen (AID 1224834); conditions: ERR reporter cells viability, CellTiter-Fluor, 17.5 h; series mostly up to 92.4 µM; also: nearly all actives have a fitted effect of over 30% in size
# Outline: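 CellTiter-Fluor fluorescence measured; ERR cells; 17.5 h compound incubation at 37 C; 30 min reagent step.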
# [9] = target: Luciferin 4-monooxygenase (Photinus pyralis) (UniProt P08659); test: qHTS assay to identify small molecule inhibitors of firefly luciferase (AID 1224835); also: nearly all actives have a fitted effect of over 25% in size; conditions: purified P. pyralis luciferase, luminescence inhibition; series mostly up to 115 µM
# Outline: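 Biochemical qHTS: compounds run as interplate titrations against purified firefly enzyme, with D-luciferin and ATP each at its KM concentration. Light output recorded by CCD imaging.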
# [10] = qHTS assay to identify small molecule agonists of the constitutive androstane receptor (CAR) signaling pathway - cell viability counter screen (AID 1224836); conditions: HepG2-CYP2B6-hCAR viability, CellTiter-Fluor, 23 h, PK11195 added to every well; series mostly up to 92.4 µM; also: nearly all actives have a fitted effect of over 45% in size
# Outline: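 Viability read-out: CellTiter-Fluor fluorescence after 23 h compound exposure at 37 C/5% CO2 in double-stable HepG2-CYP2B6-hCAR cells, with PK11195 present at 0.75 uM final; compounds tested in 15-point titration.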
# [11] = qHTS assay to identify small molecule antagonists of the constitutive androstane receptor (CAR) signaling pathway - cell viability counter screen (AID 1224837); conditions: HepG2-CYP2B6-hCAR viability, CellTiter-Fluor, 23 h, co-treated with 50 nM CITCO; series mostly up to 92.4 µM; also: nearly all actives have a fitted effect of over 45% in size
# Outline: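 Using CellTiter-Fluor, viability is scored in HepG2 cells stably carrying hCAR and a 2.2kb CYP2B6 reporter after 23 hr compound exposure across 15 concentrations, with CITCO present at 50 nM.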
# [12] = target: Nuclear receptor subfamily 1 group I member 3 (Homo sapiens) (UniProt Q14994); test: qHTS assay to identify small molecule antagonists of the constitutive androstane receptor (CAR) signaling pathway (AID 1224838); conditions: HepG2-CYP2B6-hCAR luciferase, CITCO-stimulated, 24 h; series mostly up to 92.4 µM;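 also: HepG2 cells stably expressing hCAR with CYP2B6 luciferase reporter stimulated by CITCO; nearly all actives have a fitted effect of over 40% in size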
# Outline: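 Reporter luminescence was quantified after 24 h exposure of hCAR/CYP2B6-2.2kb double-stable HepG2 cells to compounds at 15 concentrations in the presence of 50 nM CITCO final.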
# [13] = target: Nuclear receptor subfamily 1 group I member 3 (Homo sapiens) (UniProt Q14994); test: qHTS assay to identify small molecule agonists of the constitutive androstane receptor (CAR) signaling pathway (AID 1224839); conditions: HepG2 hCAR CYP2B6-luciferase, agonist mode, 24 h; series mostly up to 92.4 µM;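 also: HepG2 cells stably carrying human CAR and a CYP2B6 luciferase reporter; nearly all actives have a fitted effect of over 15% in size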
# Outline: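 Luminescence read-out (ONE-Glo, 30 min, room temperature) from double-stable HepG2-CYP2B6-hCAR cells exposed 24 h to 15-point compound series in presence of 0.75 uM PK11195 final.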
# [14] = qHTS assay to identify small molecule antagonists of the estrogen related receptor signaling pathway with the pleiotropic PPARgamma coactivator (PGC) from Tox21 10K library - cell viability counter screen (AID 1224840; active = well fitted cell-killing curve with a large enough effect in the repeat runs, not every such curve was filed as active; also: nearly all actives have a fitted effect of over 40% in size); conditions: PGC/ERR reporter cells viability, CellTiter-Fluor, 17.5 h; series mostly up to 92.4 µM
# Outline: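 Here the PGC/ERR cells serve as a cytotoxicity control: they are exposed to compounds for 17.5 hours at 37 C, and live-cell signal is quantified using CellTiter-Fluor fluorescence.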
# [15] = target: Thyrotropin receptor (Homo sapiens) (UniProt P16473); test: qHTS assay to identify small molecule agonists of the thyroid stimulating hormone receptor (TSHR) signaling pathway (AID 1224843; calls by dose curve; also: nearly all actives have a fitted effect of over 45% in size); conditions: TSHR-HEK293 cells, cAMP HTRF, agonist mode, 30 min; series mostly up to 92.4 µM
# Outline: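 TSHR-HEK293 cells in agonist mode, 30 min room-temperature step, then cAMP measured by competitive HTRF (cAMP-d2 with anti-cAMP cryptate) after 1 h at room temperature. Tested at 15 concentrations in triplicate.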
# [16] = qHTS assay to identify small molecule agonists of the hypoxia (HIF-1) signaling pathway - cell viability counter screen (AID 1224844; calls by dose curve; also: nearly all actives have a fitted effect of over 50% in size); conditions: HRE-bla ME-180 viability, CellTiter-Glo luminescence, 17 h; series mostly up to 76.8 µM
# Outline: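 Multiplexed with the HRE beta-lactamase assay, this viability read used CellTiter-Glo luminescence (30 min, RT) on HRE-bla ME-180 cells treated 17 hrs with compounds in 0.5% dialyzed FBS medium.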
# [17] = qHTS assay to identify small molecule agonists of H2AX (AID 1224845; active = well fitted activation curve with a large enough effect in the signal ratio in the repeat runs, not every such curve was filed as active; the % refers to the signal ratio); conditions: CHO-K1 phospho-H2AX Ser139 HTRF, 3 h; series mostly up to 154 µM
# Outline: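 Wild-type CHO-K1 cells, plated overnight, exposed 3hr at 37C to 15 concentrations (0.76% DMSO final). Lysed, then HTRF anti-pH2AX (S139) cryptate and anti-H2AX-d2 antibodies, 24 hr room temperature; 665/620 nm emission read.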
# [18] = qHTS assay to identify small molecule agonists of the hypoxia (HIF-1) signaling pathway (AID 1224846; active = well fitted activation curve with a large enough effect in the signal ratio in the repeat runs, not every such curve was filed as active; the % refers to the signal ratio); conditions: HRE-bla ME-180 cells, beta-lactamase ratio, 17 h; series mostly up to 76.8 µM
# Outline: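 Hypoxia-pathway activation was scored as increased beta-lactamase from an HRE-controlled reporter in ME-180 cells; plated at 2,000 cells per well with 0.5% dialyzed FBS, they were exposed 17 hrs to compounds and then given CCF4-AM.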
# [19] = qHTS assay to identify small molecule antagonists of the estrogen related receptor signaling pathway with the pleiotropic PPARgamma coactivator (PGC) from Tox21 10K library (AID 1224841; call rule not given here; also: actives are mostly falling curves and most rising ones were filed inactive; nearly all actives have a fitted effect of over 50% in size); conditions: PGC/ERR reporter cell line, ONE-Glo luciferase, 18 h; series mostly up to 92.4 µM
# Outline: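 Each well held 2,000 PGC/ERR cells, pre-incubated six hours (37 C, 5% CO2). Test substances in DMSO were added by pin tool and left for 18 h at 37 C before luciferase detection by One-Glo.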
# [20] = qHTS assay to identify small molecule agonists of the estrogen related receptor signaling pathway with the pleiotropic PPARgamma coactivator (PGC) from Tox21 10K library (AID 1224842); conditions: PGC/ERR reporter cell line, luciferase ONE-Glo, 18 h; series mostly up to 92.4 µM; also: nearly all actives have a fitted effect of over 15% in size
# Outline: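 PGC/ERR reporter cell line, 2,000 cells per well, incubated 6 h at 37 C before 23 nL compound in DMSO was added. After 18 h at 37 C, One-Glo luminescence read following 30 min at room temperature.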
# Nuclear receptor subfamily 1 group I member 3 (Homo sapiens), sequence (Q14994 whole entry, looked up): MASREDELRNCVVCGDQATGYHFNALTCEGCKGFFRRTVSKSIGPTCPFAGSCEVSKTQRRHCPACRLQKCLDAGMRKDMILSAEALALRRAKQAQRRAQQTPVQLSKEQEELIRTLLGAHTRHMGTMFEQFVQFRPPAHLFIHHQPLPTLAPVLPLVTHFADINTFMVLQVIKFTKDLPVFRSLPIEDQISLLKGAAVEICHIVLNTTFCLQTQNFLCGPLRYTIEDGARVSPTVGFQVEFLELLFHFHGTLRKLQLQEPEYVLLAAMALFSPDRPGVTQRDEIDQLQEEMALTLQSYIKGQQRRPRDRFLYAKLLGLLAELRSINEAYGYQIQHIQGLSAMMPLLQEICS
# Retinoic acid receptor RXR-alpha (Homo sapiens), sequence (P19793 whole entry, looked up): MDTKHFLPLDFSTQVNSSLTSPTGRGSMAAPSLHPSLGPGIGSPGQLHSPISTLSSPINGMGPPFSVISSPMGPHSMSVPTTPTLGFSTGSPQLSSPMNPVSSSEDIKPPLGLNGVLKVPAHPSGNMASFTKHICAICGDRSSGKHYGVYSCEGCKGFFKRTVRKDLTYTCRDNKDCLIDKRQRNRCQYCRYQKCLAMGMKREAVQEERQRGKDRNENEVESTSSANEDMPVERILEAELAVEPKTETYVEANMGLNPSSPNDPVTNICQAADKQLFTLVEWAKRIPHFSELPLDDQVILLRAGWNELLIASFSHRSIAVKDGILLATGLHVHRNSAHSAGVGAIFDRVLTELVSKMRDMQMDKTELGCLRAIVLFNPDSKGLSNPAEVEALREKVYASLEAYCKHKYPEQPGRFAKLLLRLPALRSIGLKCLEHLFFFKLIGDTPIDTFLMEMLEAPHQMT
# Luciferin 4-monooxygenase (Photinus pyralis), sequence (P08659 whole entry, looked up): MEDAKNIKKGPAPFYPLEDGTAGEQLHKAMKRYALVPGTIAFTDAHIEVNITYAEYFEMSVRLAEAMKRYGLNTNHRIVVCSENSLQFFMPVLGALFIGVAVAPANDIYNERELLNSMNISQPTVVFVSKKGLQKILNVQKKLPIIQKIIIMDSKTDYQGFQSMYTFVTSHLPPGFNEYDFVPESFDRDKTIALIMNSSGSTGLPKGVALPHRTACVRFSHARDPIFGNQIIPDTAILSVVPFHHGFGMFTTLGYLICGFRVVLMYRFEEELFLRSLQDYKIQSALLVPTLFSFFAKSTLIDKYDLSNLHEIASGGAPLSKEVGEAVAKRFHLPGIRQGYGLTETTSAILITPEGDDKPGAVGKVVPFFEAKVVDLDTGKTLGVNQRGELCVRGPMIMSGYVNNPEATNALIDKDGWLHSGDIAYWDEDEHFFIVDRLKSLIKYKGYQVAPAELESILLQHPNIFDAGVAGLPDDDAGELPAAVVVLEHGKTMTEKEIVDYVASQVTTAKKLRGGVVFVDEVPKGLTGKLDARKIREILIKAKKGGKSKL
# Thyrotropin receptor (Homo sapiens), sequence (P16473 whole entry, looked up): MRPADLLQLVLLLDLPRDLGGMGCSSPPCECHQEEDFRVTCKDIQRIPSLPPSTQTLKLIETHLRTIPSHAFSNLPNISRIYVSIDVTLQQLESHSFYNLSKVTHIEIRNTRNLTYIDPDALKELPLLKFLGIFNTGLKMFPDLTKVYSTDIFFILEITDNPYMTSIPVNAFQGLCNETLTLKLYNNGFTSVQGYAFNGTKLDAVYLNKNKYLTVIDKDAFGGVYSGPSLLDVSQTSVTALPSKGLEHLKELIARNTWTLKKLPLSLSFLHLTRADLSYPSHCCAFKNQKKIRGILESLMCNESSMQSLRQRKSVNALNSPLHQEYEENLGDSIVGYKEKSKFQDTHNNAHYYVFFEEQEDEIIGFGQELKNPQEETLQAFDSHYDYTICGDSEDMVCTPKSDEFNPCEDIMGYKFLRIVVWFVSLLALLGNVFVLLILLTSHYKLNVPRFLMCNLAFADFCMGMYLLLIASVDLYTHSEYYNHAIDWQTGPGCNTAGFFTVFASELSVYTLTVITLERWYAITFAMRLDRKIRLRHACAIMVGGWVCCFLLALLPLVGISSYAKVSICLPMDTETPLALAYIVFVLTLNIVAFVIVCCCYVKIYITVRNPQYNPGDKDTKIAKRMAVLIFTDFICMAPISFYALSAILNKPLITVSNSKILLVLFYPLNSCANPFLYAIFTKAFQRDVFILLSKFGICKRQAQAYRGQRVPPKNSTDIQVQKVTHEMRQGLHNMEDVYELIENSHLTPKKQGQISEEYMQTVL
Compound,activation [1],outcome [2],outcome [3],Potency [4],Potency [5],outcome [6],Potency [7],Potency [8],Potency [9],Potency [10],Potency [11],Potency [12],Potency [13],Potency [14],Potency [15],Potency [16],Potency [17],outcome [18],Potency [19],outcome [20]
CC(C)(C)C(O)(CCc1ccc(Cl)cc1)Cn1cncn1 (centres undefined),-2.94% (inactive),–,–,–,–,–,–,–,–,–,–,–,–,–,–,–,–,–,–,–
NCC(O)c1ccc(O)cc1 (centres undefined),–,inactive,inactive,–,–,–,–,–,–,–,–,–,–,–,–,–,–,–,–,–
C#CC(C)(C)NC(=O)c1cc(Cl)cc(Cl)c1,–,–,–,inactive,inactive,inactive,inactive,inactive,inactive,inactive,inactive,inactive,inactive,inactive,inactive,inactive,inactive,inactive,–,–
O=c1n(Cl)c(=O)n(Cl)c(=O)n1Cl,–,–,–,inactive,inactive,inactive,inactive,inactive,inactive,inactive,inactive,inactive,inactive,inactive,inactive,inactive,inactive,inactive,–,–
Cc1cc(-c2cc(C)c(N)c(C)c2)cc(C)c1N,–,–,–,inactive,inactive,inactive,inactive,inactive,inactive,inactive,inactive,inactive,inactive,inactive,–,inactive,–,inactive,–,–
CC(C)N1C(=O)c2ccccc2NS1(=O)=O,–,–,–,inactive,inactive,inactive,inactive,inactive,inactive,inactive,inactive,–,–,inactive,inactive,inactive,inactive,inactive,inactive,inactive
CCOP(=S)(OCC)SCCSCC,–,–,–,inactive,inactive,inactive,inactive,inactive,inactive,inactive,inactive,inactive,inactive,inactive,–,inactive,inactive,inactive,–,–
CCC12COCN1COC2,–,–,–,inactive,inactive,inactive,–,inactive,inactive,inactive,inactive,inactive,inactive,inactive,inactive,inactive,inactive,inactive,–,–
CCOP(OCC)OCC,–,–,–,22.3 µM (active) and inactive,inactive,inactive,inactive,inactive,inactive,inactive,inactive,inactive,inactive,inactive,–,inactive,inactive,inactive,–,–
[O-][Cl+2]([O-])O,–,–,–,inactive,inactive,inactive,inactive,inactive,inactive,inactive,inactive,inactive,inactive,inactive,inactive,inactive,inactive,inactive,–,–
COC(=O)NS(=O)(=O)c1ccc(N)cc1,–,–,–,inactive,inactive,inactive,–,inactive,inactive,inactive,inactive,inactive,inactive,inactive,inactive,inactive,inactive,inactive,inactive,inactive
